Luciferase inh = blocks purified firefly luciferase enzyme activity; P08659; purified P. pyralis luciferase, luminescence, biochemical; Potency, µM (top dose mostly 115 µM), actives largely listed as inhibitors; actives 2.5% (n = 76,000); AID 1347043; further: nearly all actives have a fitted effect of over 65% in size
Target sequence (P08659 whole entry, looked up): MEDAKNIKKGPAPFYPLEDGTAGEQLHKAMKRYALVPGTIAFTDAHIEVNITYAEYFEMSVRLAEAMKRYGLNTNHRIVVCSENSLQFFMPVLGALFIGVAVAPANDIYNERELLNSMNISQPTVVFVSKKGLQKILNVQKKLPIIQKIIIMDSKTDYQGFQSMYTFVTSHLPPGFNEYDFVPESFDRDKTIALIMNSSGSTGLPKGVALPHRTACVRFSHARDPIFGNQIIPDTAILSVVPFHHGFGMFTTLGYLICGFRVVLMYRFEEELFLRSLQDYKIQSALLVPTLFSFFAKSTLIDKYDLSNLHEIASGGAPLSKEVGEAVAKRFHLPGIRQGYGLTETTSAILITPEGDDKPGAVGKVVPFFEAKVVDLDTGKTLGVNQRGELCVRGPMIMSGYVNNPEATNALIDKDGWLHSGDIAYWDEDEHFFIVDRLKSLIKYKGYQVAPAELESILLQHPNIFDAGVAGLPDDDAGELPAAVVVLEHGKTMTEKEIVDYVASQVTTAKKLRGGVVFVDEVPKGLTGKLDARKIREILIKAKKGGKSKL
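Luminescence read by CCD imager after adding enzyme (10nM final) to wells holding compound, titrated in qHTS. Substrates 10uM each D-luciferin and ATP; buffer 50mM Tris acetate pH 7.5, 10mM Mg acetate, Tween-20, BSA.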
3T3 cytotox = cytotoxic compounds in NIH 3T3 cells | AID 1345082 | Potency, µM (highest dose often 96.7 µM), usual class: inhibitors | actives 4.3% (n = 94,000) | NIH 3T3 viability, CellTiter-Glo ATP luminescence, 48-72 h; further: nearly all actives have a fitted effect of over 55% in size
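Mouse fibroblast NIH 3T3 cells, 400 per well, received compound via pintool and were incubated for 48 or 72 hr prior to CellTiter-Glo ATP luminescence measurement.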
HEK cytotox = kills HEK 293 cells; HEK 293 viability, ATP luminescence (CellTiter-Glo), 48-72 h; AID 1345083; actives 6.6% (n = 94,000); Potency, µM (highest dose often 115 µM), hits mostly inhibitors; further: nearly all actives have a fitted effect of over 60% in size
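HEK 293 cells at 250 cells/well were exposed to compounds by pintool transfer for 48 or 72 hr at 37 degree Celsius, 5% CO2. Viability was read as ATP-coupled luminescence with CellTiter-Glo after 10 min at room temperature.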
NPR1 antag = human Npr1 receptor antagonism; Potency, µM (series often up to 46.3 µM), usual class: inhibitors; actives 1.6% (n = 76,000); HEK293 hNpr1 GloSensor cGMP, ANP-stimulated luminescence; AID 1347048; calls by dose curve; further: nearly all actives have a fitted effect of over 60% in size
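Compound pre-incubated 30 min at room temperature on GloSensor-loaded HEK293 cells stably carrying hNpr1 and the pGS-40F cGMP biosensor. Stimulation uses hNppA at 0.1 nM final; luminescence is taken at baseline and 20 min post-agonist.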
GPT2 inh = inhibitors of human GPT2 alanine aminotransferase | Recombinant GPT2, coupled pyruvate oxidase/HRP Amplex Red fluorescence | actives 0.25% (n = 100,000) | Potency, µM (doses to about 57.7 µM), hits mostly inhibitors; further: nearly all actives have a fitted effect of over 60% in size
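Fluorescence read-out: pyruvate from GPT2 turnover coupled to pyruvate oxidase, HRP and Amplex Red (0.2mM ThPP, 0.2U/mL PO and HRP, 50uM Amplex final). Substrates 250uM a-KG, 2mM L-alanine; enzyme 10ng/uL; 30 min RT.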
A number is an active result; – = inactive; ? = inconclusive; · = no result given; ! = not confirmed by another sample; [ ] = dose if it differs, or a comment. A selection: hits, their analogues and other compounds. The true share with any hit is near 10%. Unless noted, the call rests on the fitted dose curve; in most records, active means well fitted curve in the direction sought with a large enough effect; inconclusive means small, poorly fitted or top-dose-only effect, or another doubt; inactive means no such curve, though single readings can be large; an effect the other way counts as inactive or inconclusive.

SMILES	Luciferase inh	3T3 cytotox	HEK cytotox	NPR1 antag	GPT2 inh
COCCN1C(=O)CS(=O)(=O)C12CCN(C(=O)COc1ccccc1)CC2	–	–	–	–	–
CCNCc1ccc(-c2ccc(Cl)cc2)o1	–	?	?	–	–
COCC(=O)N[C@@H]1CN(Cc2ccc(C#N)cc2)CC[C@@H]1c1nc(C)no1	–	–	–	–	–
Cc1noc(C)c1-c1cc2cc(CO)oc2c(-c2ccc(F)c(Cl)c2)n1	–	22µM	50µM	–	–
Cc1ccc(-c2c(C(=O)NCc3ccccc3)nc3sccn23)cc1	·	–	–	·	–
Fc1ccccc1-c1nnc([C@H]2CCN(Cc3cccc(OC(F)(F)F)c3)C2)o1	–	?	112µM	–	–
C#CCNC[C@@H]1C=C(C)[C@H](Cc2nnc(Cc3c[nH]c4ccccc34)o2)C[C@H]1C(C)C	–	?	50µM	–	–
COc1ccccc1-c1ccc(C(=O)N2CCC(NC(=O)Cc3ccc(F)cc3)CC2)cc1	·	45µM!	?	·	–
CCS(=O)(=O)Nc1ccc(C2(C(=O)N3CCN(CC(C)C)CC3)CCCCC2)cc1	–	–	?	–	–
CNC(=O)c1cccc2c1CCN2C(=O)Nc1ccc(F)cc1	0.71µM	–	–	11µM	–
COc1ccccc1N1CCCc2ncc(C(=O)NCCOc3ccccc3)cc21	–	89.1µM	100µM	–	–
CC(=O)Nc1cccc(C(=O)NCCn2ccn3nc(-c4ccc(F)cc4)cc3c2=O)c1	20µM	?	45µM	–	–
c1ccc(-c2nc3c(c(NCC4OCCc5ccccc54)n2)CCNCC3)nc1 (configuration not stated)	–	79.4µM	?	–	–
Cc1ccc(NC2=N[C@H]3[C@@H](O)[C@H](O)C[C@H](C(=O)N(C)Cc4ccccc4)[C@H]3S2)cc1	32µM	–	–	–	?
O=C(Nc1cnc(-c2cccc(Cl)c2)nc1)c1ccc(F)cc1Cl	11µM	?	?	?	–
Clc1ccccc1C1(c2ccnc(NCc3ccccn3)n2)CCNCC1	–	–	?	–	–[11.5 µM]
CN(C)C(=O)C1CCc2nnc(-c3ccc(Cl)cc3Cl)n21 (configuration not stated)	·	–	–	·	–
Cc1ccc(NC(=O)C2CC(=O)Nc3ncnn32)cc1 (configuration not stated)	–	–	–	–	–
O=C1c2c(nc(COc3cc(F)cc(F)c3)n2Cc2ccccc2)NCCN1CC1CCOCC1	–	?	?	–	–
CN(C(=O)c1cccn1C)C1CCc2nn(C)c(=O)n2CC1 (configuration not stated)	–	–	–	–	–
O=C(NCC1CCCCC1)c1noc(-c2ccc[nH]c2=O)n1	–	–	–	–	?
N#Cc1cccnc1-c1ccc(C(=O)N2CCC(N[S+](=O)([O-])c3cccc(C(F)(F)F)c3)CC2)cc1	·	?	?	·	–
Cc1ccc(C(=O)N2CCCC3(C2)NC(=O)N(Cc2ccc(Cl)cc2)C3=O)cc1 (configuration not stated)	–	?	?	–	–
Cc1nn(-c2ccccc2)c2c1C(C1CC1)N(CC1CN(C(=O)c3ccc(F)cc3)C1)C2=O (configuration not stated)	·	?	35µM	·	·
O=C(c1cccc2ncccc12)N1CCC2(CC1)Nc1ccccc1NC2=O	–	–	?	–	–
SMILES	Luciferase inh	3T3 cytotox	HEK cytotox	NPR1 antag	GPT2 inh
Oc1cc(O)cc(/C=C/c2ccc(O)c(O)c2)c1	·	·	·	·	6.3µM
COc1ccc(C(=O)N2CCC3(CC2)OC(=O)N(Cc2cccnc2)C3(C)c2ccccc2)cn1 (configuration not stated)	–	40µM	–	–	–
CC(=O)Nc1ccccc1-c1c(C)nn2c1N(C(=O)Cc1ccccc1)CCC2	–	?	–	–	–
COc1ccc(-c2ccccc2NC(=O)C2CCCN(Cc3ccc(O)c(OC)c3)C2)cc1 (configuration not stated)	–	?	?	–	–
Cc1ccccc1-c1noc(CNCc2nc3ccc(Cl)cc3[nH]2)n1	–	?	79µM	–	–
CC(C)CN1CCCC(c2nc3ccc(F)cc3c(=O)[nH]2)C1 (configuration not stated)	–	32µM	25µM	–	–
CCc1ccc(NC(=O)Cn2c(N3CCc4ccccc4C3)nc(C)cc2=O)cc1	–	?	?	–	–
C[C@@H]1O[C@@H](OC(=O)Cc2ccccc2)[C@H](O)[C@H](O)[C@H]1O	·	·	·	·	–
O=C(NCc1ccccc1Cl)c1ccc2nnc(-c3ccoc3)n2c1	·	?	112µM	·	–
O=C(N1CCC(Cc2noc(-c3ccc(F)cc3)n2)C1)C1(c2ccccc2)CC1 (configuration not stated)	·	?	39.8µM	·	–

Bioassay records (PubChem)
